The structures appear in SMILES notation.
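Also: KINOMEscan kinase panel screen.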

This assay relates to T1, MEK4.
T1 construct: gene MAP2K4
The settings on record: concentration: 1 μM, replicates: in singlicate; n = 1.
In the case of `CC(C)(C)c1ccc2nccc(Nc3cccc(O)c3)c2c1` [GW856795], the “%Inh” value came out at 0%.

Take `COc1cc2c(cc1OCCN1CCNCC1)ncc1c3ccc(C#N)cc3[nH]c21`: the “%Inh” value is 18%.

With `COc1cc(Nc2nccc(-c3c(-c4cccc(NC(=O)c5c(F)cccc5F)c4)nn4ccccc34)n2)cc(OC)c1OC` [GSK323521], the “%Inh” value turned out to be 41%.

Take `Cc1ccc(S(=O)(=O)Nc2ccc(Nc3nccc(Nc4cccc5[nH]ncc45)n3)cc2)cc1` [GSK581271]: the “%Inh” value stood at 10%.

For `CCc1ccc(-c2ccc3c(c2)-c2c(cnn2C)S(=O)(=O)N3C)cc1`, the “%Inh” value was 6%.

For `O=C(Nc1cccc(-c2nn3ncccc3c2-c2ccnc(Nc3ccccc3)n2)c1)c1c(F)cccc1F` [GSK198271], the “%Inh” value is recorded as 39%.

For the molecule `Fc1ccc(-c2ncn(C3CCNCC3)c2-c2ccnc(Oc3ccc(-c4ccccc4)cc3)n2)cc1` [SB-245391], the “%Inh” value is 15%.

For `CN(c1ccc(NC(=O)Nc2cc(C(F)(F)F)ccc2F)cc1)c1ccnc(Nc2ccc(S(N)(=O)=O)cc2)n1` [GW809893], the “%Inh” value worked out at 67%.

On to `CC(=O)Nc1nc2cnc(Nc3cc(NC(=O)c4cccc(C5(C#N)CC5)c4Cl)ccc3C)nc2s1`, for which the “%Inh” value was found to be 5%.

As to `Cl.c1ccc(-c2ccc3c(Nc4ccc5[nH]ncc5c4)ccnc3c2)nc1` [GW440137], the “%Inh” value turned out to be 0%.

Regarding `COc1cc(Nc2ncc3c(C)nc(-c4cc5ccccc5[nH]4)n3n2)cc(OC)c1OC` [GW869516], the “%Inh” value is listed as 0%.

As for `COC(=O)Nc1nc2ccc(Oc3ccc(NC(=O)Nc4cc(C(F)(F)F)ccc4F)cc3)cc2n1C.Cl` [GW692089], the “%Inh” value came out at 0%.

Turning to `Nc1n[nH]c2cnc(-c3ccccc3)cc12` [SB-642124], the “%Inh” value worked out at 37%.

For the molecule `COc1cc(Nc2nccc(N3CCC(NC(=O)Nc4cccc(C(C)=O)c4)C3)n2)cc(OC)c1OC` (stereo not shown) [GSK1379753], the “%Inh” value was 55%.

On to `O=C(NC1CCN(c2ccnc(Nc3ccc(F)cc3)n2)C1)c1cc2ccccc2s1` (stereo not shown) [GSK1379716], for which the “%Inh” value was 20%.

`c1ccc(-c2cnc3nccnn23)cc1` [AH20685]: the “%Inh” value was 2%.

As to `Nc1ncnc2c1nc(-c1ccccc1)n2-c1ccccc1` [SKF-97293], the “%Inh” value is listed as 35%.

In the case of `CN(C)Cc1ccc(-c2ccc3c(Nc4ccc(Oc5ccccn5)cc4)ccnc3c2)o1` [GW567148], the “%Inh” value came out at 26%.

As to `COc1cc(Nc2nccc(N3CCC(NC(=O)c4cc5ccccc5s4)C3)n2)cc(OC)c1OC` (stereo not shown) [GSK1379760], the “%Inh” value is reported as 0%.

As to `Cl.Cl.NCC(NCc1ccc(-c2ccnc3[nH]ccc23)s1)c1ccccc1` (stereo not shown) [GSK1321565], the “%Inh” value came to 18%.

Take `Cl.NC(=O)c1cccc(Nc2nccc(Nc3ccc(Oc4c(Cl)cccc4Cl)c(Cl)c3)n2)c1` [GW659009]: the “%Inh” value is 30%.

In the case of `O=C(Nc1ccccc1F)NC1CCN(c2ccnc(Nc3ccc(F)cc3)n2)CC1` [GSK1379800], the “%Inh” value was 4%.

On to `Cc1ccc(C(=O)N2CC[C@@H](O)C2)cc1-n1c(C)cc(OCc2ccc(F)cc2F)c(Br)c1=O`, for which the “%Inh” value is reported as 0%.

On to `CN(C)S(=O)(=O)c1cc(-c2ccc3nccc(-c4cccc(S(N)(=O)=O)c4)c3c2)cnc1N` [GSK1669921], for which the “%Inh” value was 27%.

For `O=c1[nH]cc(-c2ccc(N3CCOCC3)cc2)c2sc(-c3cn[nH]c3)cc12` [GSK2276055], the “%Inh” value was determined as 5%.

In the case of `CCCCc1nn2ncccc2c1-c1ccnc(Nc2ccc(N3CCN(C)CC3)cc2)n1` [GW684941], the “%Inh” value is on record as 32%.

For `O=C(Nc1cccc(-c2nn3ccccc3c2-c2ccnc(Nc3cccc(F)c3)n2)c1)c1c(F)ccc(F)c1Cl` [GSK357952], the “%Inh” value is given as 25%.

As for `c1ccc(-c2n[nH]cc2Nc2ccnc3ccccc23)nc1` [GW694077], the “%Inh” value is given as 92.8%.

For the molecule `COc1cc(Nc2nccc(-c3c(-c4cccc(NC(=O)c5c(F)cccc5F)c4)nn4ncccc34)n2)cc(OC)c1OC` [GSK327238], the “%Inh” value was found to be 46%.

As to `COc1cccc(C(=O)Nc2cccc(Oc3ccc4nc(NC(=O)C5CC5)cn4n3)c2)c1`, the “%Inh” value is on record as 0%.

With `COCCOCCOc1cc2ncc3c4ccc(C#N)cc4[nH]c3c2cc1OC`, the “%Inh” value stood at 0%.

On to `Nc1ncc(-c2ccc3nccc(-c4ccncc4)c3c2)cc1S(=O)(=O)N1CCOCC1` [GSK1627798], for which the “%Inh” value is 52%.

Take `Cc1cccc(NC(=O)Nc2ccc(Oc3ncnc4ccn(C)c34)cc2)c1`: the “%Inh” value is 0%.

For the molecule `CN1CCN(Cc2cccc(-c3ccc4c(Nc5ccc(Oc6ccccc6)cc5)ccnc4c3)c2)CC1` [GW578342], the “%Inh” value amounted to 9%.

Consider `COc1cccc(C2=C(Nc3ccc(Cl)c(C(=O)O)c3)C(=O)NC2=O)c1` [SB-390769], for which the “%Inh” value was determined as 97.4%.

`COc1ccc(Nc2nccc(NCCNC(=O)c3cc4ccccc4s3)n2)cc1` [GSK1379896]: the “%Inh” value was found to be 16%.

In the case of `COc1ccc(CNC(=O)NC2CCN(c3ccnc(Nc4ccc(F)cc4)n3)CC2)cc1` [GSK1379788], the “%Inh” value is recorded as 45%.

These data come from publication PMC5540273 (PLoS ONE, 2017).
